# In publication PMC7862700, “An all-to-all approach to the identification of sequence-specific readers for epigenetic DNA modifications on cytosine”:
# Assays:
# Test in all cases: DAPPL (digital affinity profiling via proximity ligation, sequencing); 10 mM Tris-HCl pH 7.5, 50 mM NaCl, 1 mM DTT, 4% glycerol, room temperature, 30 min; GST-TFs on glutathione beads, 16-mer random dsDNA library, 0.1% formaldehyde crosslink after washing; high values mean tight binding
# FLI1 = target: T1, FLI1 (Homo sapiens, UniProt Q01543 1-452); conditions: protein: recombinant; tags: N-terminal GST; dsDNA, one strand shown
# T1 sequence: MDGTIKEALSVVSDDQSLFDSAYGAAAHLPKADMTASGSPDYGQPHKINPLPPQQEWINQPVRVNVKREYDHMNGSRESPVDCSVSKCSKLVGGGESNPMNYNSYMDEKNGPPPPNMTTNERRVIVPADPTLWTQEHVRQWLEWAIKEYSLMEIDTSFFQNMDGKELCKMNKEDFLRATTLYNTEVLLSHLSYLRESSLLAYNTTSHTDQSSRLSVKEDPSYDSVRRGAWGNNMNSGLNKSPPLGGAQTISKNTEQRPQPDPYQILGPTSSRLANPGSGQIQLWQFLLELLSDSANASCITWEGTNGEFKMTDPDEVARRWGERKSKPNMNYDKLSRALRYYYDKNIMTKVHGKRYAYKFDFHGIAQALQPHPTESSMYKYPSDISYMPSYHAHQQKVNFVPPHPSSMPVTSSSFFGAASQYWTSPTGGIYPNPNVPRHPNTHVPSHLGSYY
# How it was run: (§1)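 A tag-only sample was pooled with DNA-barcoded human transcription factors that had been expressed in yeast as GST fusions and captured on glutathione beads. The pools were incubated for 30 min at room temperature with 200 nmole of a random double-stranded 16-mer DNA library in Tris/NaCl/DTT/glycerol buffer, then washed, crosslinked with 0.1% formaldehyde, proximity-ligated (BsaI/T4 ligase, 1 h, 37 °C), PCR-amplified and sequenced on an Illumina NextSeq500. Binding signal is each hexamer's read frequency for a factor divided by its frequency for the tag-only sample.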
# ELK1 = target: T2, ELK1 (Homo sapiens, UniProt P19419 1-428); conditions: protein: recombinant; tags: N-terminal GST; dsDNA, one strand shown
# T2 sequence: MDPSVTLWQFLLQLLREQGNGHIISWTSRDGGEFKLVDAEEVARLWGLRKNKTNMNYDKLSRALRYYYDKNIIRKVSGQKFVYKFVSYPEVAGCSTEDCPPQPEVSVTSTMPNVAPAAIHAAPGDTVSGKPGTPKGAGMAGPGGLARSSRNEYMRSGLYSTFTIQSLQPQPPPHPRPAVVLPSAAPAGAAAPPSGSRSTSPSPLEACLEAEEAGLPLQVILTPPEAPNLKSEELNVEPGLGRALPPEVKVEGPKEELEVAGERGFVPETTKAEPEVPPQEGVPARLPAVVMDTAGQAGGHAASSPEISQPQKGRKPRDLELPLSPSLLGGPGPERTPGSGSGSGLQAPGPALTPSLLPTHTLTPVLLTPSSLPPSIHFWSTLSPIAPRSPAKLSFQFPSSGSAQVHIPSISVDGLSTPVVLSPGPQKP
# How it was run: as §1
# GABPA = target: T3, GABPA (Homo sapiens, UniProt Q06546 1-454); conditions: protein: recombinant; tags: N-terminal GST; dsDNA, one strand shown
# T3 sequence: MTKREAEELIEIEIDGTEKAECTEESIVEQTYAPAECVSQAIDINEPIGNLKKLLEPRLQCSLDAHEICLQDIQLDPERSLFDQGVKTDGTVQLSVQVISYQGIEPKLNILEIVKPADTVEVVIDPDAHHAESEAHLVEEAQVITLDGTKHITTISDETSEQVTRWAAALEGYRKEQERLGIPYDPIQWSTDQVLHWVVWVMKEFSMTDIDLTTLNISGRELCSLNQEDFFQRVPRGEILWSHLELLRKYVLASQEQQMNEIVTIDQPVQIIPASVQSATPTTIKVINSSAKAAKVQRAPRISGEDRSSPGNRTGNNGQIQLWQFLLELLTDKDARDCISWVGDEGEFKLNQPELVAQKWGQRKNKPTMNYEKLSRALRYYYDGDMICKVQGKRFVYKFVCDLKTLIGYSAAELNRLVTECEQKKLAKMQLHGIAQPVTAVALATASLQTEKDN
# How it was run: as §1
# ERG = target: T4, ERG (Homo sapiens, UniProt P11308 1-479); conditions: protein: recombinant; tags: N-terminal GST; dsDNA, one strand shown
# T4 sequence: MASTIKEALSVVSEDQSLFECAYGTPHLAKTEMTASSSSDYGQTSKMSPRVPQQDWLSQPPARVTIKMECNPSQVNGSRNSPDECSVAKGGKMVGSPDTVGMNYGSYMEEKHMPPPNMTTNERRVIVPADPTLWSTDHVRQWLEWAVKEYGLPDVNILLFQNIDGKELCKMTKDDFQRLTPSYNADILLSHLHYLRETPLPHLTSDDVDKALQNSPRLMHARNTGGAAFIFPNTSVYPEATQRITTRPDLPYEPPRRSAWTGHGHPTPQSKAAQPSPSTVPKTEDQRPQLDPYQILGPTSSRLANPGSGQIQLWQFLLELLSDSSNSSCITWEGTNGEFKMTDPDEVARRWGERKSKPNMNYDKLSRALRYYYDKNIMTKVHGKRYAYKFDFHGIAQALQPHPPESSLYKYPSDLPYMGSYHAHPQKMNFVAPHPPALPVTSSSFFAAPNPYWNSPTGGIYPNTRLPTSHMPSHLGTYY
# How it was run: as §1
# ELF1 = ELF1 (Homo sapiens, UniProt P32519 1-619); conditions: protein: recombinant; tags: N-terminal GST; dsDNA, one strand shown
# Chain of ELF1 (P32519 whole entry): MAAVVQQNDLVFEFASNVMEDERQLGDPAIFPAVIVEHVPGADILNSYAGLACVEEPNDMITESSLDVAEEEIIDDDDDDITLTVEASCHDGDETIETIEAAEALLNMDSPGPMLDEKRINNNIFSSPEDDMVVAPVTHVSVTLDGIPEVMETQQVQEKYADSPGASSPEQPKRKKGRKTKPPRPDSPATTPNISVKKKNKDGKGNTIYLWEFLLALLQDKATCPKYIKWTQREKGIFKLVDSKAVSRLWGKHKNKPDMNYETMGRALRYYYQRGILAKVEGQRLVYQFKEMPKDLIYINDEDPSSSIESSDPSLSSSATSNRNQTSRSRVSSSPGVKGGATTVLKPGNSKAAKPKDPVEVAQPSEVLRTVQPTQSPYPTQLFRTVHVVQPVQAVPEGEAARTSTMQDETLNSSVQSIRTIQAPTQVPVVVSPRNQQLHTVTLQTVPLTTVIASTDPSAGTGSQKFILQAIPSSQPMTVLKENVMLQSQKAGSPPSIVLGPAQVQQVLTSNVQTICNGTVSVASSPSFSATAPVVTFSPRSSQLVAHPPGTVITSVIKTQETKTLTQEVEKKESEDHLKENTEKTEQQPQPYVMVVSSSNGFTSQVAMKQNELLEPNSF
# How it was run: as §1
# EHF = target: T5, EHF (Homo sapiens, UniProt Q9NZC4 1-300); conditions: protein: recombinant; tags: N-terminal GST; dsDNA, one strand shown
# T5 sequence: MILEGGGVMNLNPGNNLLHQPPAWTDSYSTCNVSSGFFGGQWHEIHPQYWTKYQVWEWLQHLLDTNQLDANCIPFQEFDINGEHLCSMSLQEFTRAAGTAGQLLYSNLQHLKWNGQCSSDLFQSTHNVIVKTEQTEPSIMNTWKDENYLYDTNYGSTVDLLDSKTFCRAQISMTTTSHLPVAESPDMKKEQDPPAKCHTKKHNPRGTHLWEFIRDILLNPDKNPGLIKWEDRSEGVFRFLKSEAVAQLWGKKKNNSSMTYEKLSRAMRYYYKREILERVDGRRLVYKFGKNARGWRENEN
# How it was run: as §1
# SPI1 = SPI1 (Homo sapiens, UniProt P17947 1-270); conditions: protein: recombinant; tags: N-terminal GST; dsDNA, one strand shown
# How it was run: as §1
# SPIB = SPIB (Homo sapiens, UniProt Q01892 1-262); conditions: protein: recombinant; tags: N-terminal GST; dsDNA, one strand shown
# Chain of SPIB (Q01892 whole entry): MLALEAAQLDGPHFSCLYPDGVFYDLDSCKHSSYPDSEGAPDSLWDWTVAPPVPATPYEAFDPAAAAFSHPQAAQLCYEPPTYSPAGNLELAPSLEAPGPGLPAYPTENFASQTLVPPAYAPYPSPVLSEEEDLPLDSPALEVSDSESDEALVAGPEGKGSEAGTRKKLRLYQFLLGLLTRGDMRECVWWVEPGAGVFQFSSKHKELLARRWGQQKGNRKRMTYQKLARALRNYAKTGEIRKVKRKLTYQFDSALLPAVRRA
# How it was run: as §1
# ELK3 = target: T6, ELK3 (Homo sapiens, UniProt P41970 1-407); conditions: protein: recombinant; tags: N-terminal GST; dsDNA, one strand shown
# T6 sequence: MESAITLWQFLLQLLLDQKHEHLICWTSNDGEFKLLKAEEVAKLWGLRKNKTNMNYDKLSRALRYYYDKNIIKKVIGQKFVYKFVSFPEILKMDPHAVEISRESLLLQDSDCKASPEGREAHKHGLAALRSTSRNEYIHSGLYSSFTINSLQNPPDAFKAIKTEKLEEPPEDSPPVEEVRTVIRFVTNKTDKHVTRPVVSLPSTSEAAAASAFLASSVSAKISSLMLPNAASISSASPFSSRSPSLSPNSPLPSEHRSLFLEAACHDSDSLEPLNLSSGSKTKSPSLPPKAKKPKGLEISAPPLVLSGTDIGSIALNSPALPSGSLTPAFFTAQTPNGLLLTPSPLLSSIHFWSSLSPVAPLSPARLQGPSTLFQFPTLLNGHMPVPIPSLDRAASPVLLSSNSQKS
# How it was run: as §1
# FEV = target: T7, FEV (Homo sapiens, UniProt Q99581 1-238); conditions: protein: recombinant; tags: N-terminal GST; dsDNA, one strand shown
# T7 sequence: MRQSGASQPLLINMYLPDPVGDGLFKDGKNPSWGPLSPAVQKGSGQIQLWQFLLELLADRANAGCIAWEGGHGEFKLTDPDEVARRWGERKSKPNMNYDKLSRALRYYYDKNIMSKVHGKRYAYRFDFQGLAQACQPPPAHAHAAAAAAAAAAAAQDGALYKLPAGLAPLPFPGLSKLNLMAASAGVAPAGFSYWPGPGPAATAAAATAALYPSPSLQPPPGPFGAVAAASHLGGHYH
# How it was run: as §1
# ETV5 = ETV5 (Homo sapiens, UniProt P41161 1-510); conditions: protein: recombinant; tags: N-terminal GST; dsDNA, one strand shown
# Chain of ETV5 (P41161 whole entry): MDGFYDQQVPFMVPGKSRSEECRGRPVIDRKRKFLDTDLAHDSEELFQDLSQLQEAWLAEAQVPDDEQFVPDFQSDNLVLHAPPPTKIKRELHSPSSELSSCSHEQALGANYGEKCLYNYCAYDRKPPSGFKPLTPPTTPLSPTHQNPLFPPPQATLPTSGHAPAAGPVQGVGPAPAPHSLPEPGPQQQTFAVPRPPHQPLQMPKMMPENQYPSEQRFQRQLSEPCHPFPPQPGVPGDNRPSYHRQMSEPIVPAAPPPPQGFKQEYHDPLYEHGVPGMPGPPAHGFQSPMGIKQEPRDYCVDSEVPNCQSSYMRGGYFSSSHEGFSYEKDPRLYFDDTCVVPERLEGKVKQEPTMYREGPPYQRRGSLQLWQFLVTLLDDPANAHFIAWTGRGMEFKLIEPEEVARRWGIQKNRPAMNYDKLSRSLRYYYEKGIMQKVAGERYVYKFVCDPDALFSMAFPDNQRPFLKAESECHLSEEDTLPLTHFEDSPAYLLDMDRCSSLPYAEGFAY
# How it was run: as §1
# HSF1 = HSF1 (Homo sapiens, UniProt Q00613 1-529); conditions: protein: recombinant; tags: N-terminal GST; chain copies: 3; dsDNA, one strand shown
# Chain of HSF1 (Q00613 whole entry): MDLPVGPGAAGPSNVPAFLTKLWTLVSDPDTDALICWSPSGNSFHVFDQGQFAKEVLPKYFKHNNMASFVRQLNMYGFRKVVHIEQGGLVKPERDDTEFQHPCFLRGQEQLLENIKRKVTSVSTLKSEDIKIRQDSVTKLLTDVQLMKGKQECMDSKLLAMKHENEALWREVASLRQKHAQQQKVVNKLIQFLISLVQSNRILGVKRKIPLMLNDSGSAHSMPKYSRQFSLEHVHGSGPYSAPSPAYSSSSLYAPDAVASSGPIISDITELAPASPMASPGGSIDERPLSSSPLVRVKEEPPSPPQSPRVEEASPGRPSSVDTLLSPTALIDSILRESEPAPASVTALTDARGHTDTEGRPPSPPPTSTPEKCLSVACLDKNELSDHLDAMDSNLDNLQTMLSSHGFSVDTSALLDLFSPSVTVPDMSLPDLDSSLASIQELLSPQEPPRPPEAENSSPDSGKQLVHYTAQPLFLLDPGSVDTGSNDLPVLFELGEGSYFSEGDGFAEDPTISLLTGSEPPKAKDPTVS
# How it was run: as §1
# SPIC = target: T8, SPIC (Homo sapiens, UniProt Q8N5J4 1-248); conditions: protein: recombinant; tags: N-terminal GST; dsDNA, one strand shown
# T8 sequence: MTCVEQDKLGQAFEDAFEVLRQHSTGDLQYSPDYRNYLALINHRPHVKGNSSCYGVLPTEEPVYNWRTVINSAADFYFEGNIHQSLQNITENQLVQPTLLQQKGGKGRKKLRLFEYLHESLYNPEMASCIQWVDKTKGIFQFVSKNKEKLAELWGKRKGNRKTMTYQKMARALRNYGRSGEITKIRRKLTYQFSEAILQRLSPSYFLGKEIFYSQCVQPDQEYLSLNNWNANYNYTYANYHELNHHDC
# How it was run: as §1
# ELF4 = ELF4 (Homo sapiens, UniProt Q99607 1-663); conditions: protein: recombinant; tags: N-terminal GST; dsDNA, one strand shown
# Chain of ELF4 (Q99607 whole entry): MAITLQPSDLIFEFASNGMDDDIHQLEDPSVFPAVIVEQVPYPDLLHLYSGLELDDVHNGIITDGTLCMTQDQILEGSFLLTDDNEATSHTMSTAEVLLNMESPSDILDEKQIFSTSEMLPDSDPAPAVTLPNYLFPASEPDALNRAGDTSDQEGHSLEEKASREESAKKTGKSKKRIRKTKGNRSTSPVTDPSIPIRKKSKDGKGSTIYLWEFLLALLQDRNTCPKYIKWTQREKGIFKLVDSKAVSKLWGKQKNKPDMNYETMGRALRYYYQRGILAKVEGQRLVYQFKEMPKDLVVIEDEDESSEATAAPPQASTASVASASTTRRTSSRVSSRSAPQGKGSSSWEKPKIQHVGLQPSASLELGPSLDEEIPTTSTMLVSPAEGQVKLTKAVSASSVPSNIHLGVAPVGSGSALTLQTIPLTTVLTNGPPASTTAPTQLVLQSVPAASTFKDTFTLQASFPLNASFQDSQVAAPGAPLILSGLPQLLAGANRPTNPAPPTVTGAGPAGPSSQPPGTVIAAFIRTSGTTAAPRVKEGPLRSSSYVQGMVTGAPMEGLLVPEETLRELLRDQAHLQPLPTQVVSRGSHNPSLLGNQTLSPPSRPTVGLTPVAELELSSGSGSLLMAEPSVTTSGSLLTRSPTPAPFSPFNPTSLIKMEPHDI
# How it was run: as §1
# ETV2 = target: T9, ETV2 (Homo sapiens, UniProt O00321 1-342); conditions: protein: recombinant; tags: N-terminal GST; dsDNA, one strand shown
# T9 sequence: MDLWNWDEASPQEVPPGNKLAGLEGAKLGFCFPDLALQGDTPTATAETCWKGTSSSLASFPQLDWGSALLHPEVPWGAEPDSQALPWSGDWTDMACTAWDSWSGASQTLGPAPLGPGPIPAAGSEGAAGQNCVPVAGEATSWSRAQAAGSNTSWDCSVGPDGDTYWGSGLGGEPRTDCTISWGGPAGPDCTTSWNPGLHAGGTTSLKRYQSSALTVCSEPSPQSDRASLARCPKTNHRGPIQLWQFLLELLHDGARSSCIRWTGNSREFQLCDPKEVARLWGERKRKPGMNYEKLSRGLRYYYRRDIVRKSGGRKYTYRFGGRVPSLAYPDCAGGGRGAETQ
# How it was run: as §1
# ELF3 = target: T10, ELF3 (Homo sapiens, UniProt P78545 1-371); conditions: protein: recombinant; tags: N-terminal GST; dsDNA, one strand shown
# T10 sequence: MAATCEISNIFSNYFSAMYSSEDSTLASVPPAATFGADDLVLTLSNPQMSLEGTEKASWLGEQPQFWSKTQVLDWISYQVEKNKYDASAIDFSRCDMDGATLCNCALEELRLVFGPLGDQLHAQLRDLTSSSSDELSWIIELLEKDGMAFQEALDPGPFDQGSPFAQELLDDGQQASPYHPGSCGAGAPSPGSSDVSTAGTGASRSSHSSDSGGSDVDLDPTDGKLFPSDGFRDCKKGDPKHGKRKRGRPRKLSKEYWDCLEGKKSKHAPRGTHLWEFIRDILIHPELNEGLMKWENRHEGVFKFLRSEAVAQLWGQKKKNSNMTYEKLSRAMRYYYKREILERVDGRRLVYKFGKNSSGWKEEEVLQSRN
# How it was run: as §1
# CRX = CRX (Homo sapiens, UniProt O43186 1-299); conditions: protein: recombinant; tags: N-terminal GST; dsDNA, one strand shown
# Chain of CRX (O43186 whole entry): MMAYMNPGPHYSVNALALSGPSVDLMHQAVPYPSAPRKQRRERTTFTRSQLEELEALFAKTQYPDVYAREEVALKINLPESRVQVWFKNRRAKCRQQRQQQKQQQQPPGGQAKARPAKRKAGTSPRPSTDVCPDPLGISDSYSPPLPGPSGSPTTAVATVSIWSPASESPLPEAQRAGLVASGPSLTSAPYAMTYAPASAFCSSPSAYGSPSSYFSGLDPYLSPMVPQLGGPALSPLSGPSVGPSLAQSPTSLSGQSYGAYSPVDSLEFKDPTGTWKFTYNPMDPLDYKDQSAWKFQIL
# How it was run: as §1
sequence,measurement,setting,value
CTTACG,binding signal,FLI1,"1.16 fold enrichment (6-mer frequency, TF over GST control)"
same,binding signal,ELK1,"1.15 fold enrichment (6-mer frequency, TF over GST control)"
same,binding signal,GABPA,"1.11 fold enrichment (6-mer frequency, TF over GST control)"
same,binding signal,ERG,"1.02 fold enrichment (6-mer frequency, TF over GST control)"
same,binding signal,ELF1,"1.1 fold enrichment (6-mer frequency, TF over GST control)"
same,binding signal,EHF,"1.07 fold enrichment (6-mer frequency, TF over GST control)"
same,binding signal,SPI1,"1.09 fold enrichment (6-mer frequency, TF over GST control)"
same,binding signal,SPIB,"1.06 fold enrichment (6-mer frequency, TF over GST control)"
same,binding signal,ELK3,"1.07 fold enrichment (6-mer frequency, TF over GST control)"
same,binding signal,FEV,"1.06 fold enrichment (6-mer frequency, TF over GST control)"
same,binding signal,ETV5,"1.12 fold enrichment (6-mer frequency, TF over GST control)"
same,binding signal,HSF1,"1.14 fold enrichment (6-mer frequency, TF over GST control)"
same,binding signal,SPIC,"1.02 fold enrichment (6-mer frequency, TF over GST control)"
same,binding signal,ELF4,"1.14 fold enrichment (6-mer frequency, TF over GST control)"
same,binding signal,ETV2,"1.1 fold enrichment (6-mer frequency, TF over GST control)"
same,binding signal,ELF3,"1.11 fold enrichment (6-mer frequency, TF over GST control)"
same,binding signal,CRX,"1.5 fold enrichment (6-mer frequency, TF over GST control)"
